# In ChEMBL document CHEMBL3988442, “University of Dundee, Small-Polar-MMV Screening Library” (2021):
# The whole screen tested about 48,000 compounds, of which about 13,000 (27%) showed an effect of 50% or more. The list shows a part of the results.
# Test system: Wolbachia pipientis
# Assay: Anti-Wolbachia Cell-Based Screen
# Type: functional
# Parameters: scale not given: in the data most compounds retested in dose-response had high values
# Conditions: 5 µM
row,Compound,Percent Effect [%]
1,COc1ccc(CN2C[C@@H]3CC[C@H](C2)N(Cc2snnc2C)C3)cc1,-1.178
2,CN1C[C@@H](C(=O)NC2CCCC2)[C@@]2(COc3ccc(F)cc3C2=O)C1,83.49
3,CCc1nc(CCNC(=O)C2CCOC2)sc1C (stereo unspecified),-3.855
4,Cc1[nH]ncc1CCCNC(=O)Nc1ccc(C#N)cc1,-18.53
5,CN(CCCC1CCCC1)C(=O)c1cc(CN2CCC(O)CC2)on1,-12.63
6,COc1ccc(Cc2ncc3c(n2)CN(C(=O)C(C)(C)OC)C3)cc1,70.44
7,Cn1cnnc1-c1cncc(NCc2cccc3c2OC(C)(C)C3)c1,-16.61
8,COCCN1CCC(c2cncc(N(C)C)n2)CC1,88.64
9,O=C(O)C1(Cc2cc(-c3ccc(F)cc3)no2)CCOCC1,104.3
10,CC(C)NC(=O)C1CN(C(=O)c2ccco2)CC12CCOCC2 (stereo unspecified),3.507
11,N#Cc1cccc(S(=O)(=O)NC(=O)COCC(F)(F)F)c1,-9.311
12,O=C1CC(c2ccncc2)C2(CCN(C(=O)c3ccnnc3)CC2)N1 (stereo unspecified),8.485
13,CCN1C[C@H]2CCN(C(=O)Nc3ccccc3C)CC[C@H]2S1(=O)=O,5.146
14,Cc1ccc(-c2n[nH]cc2CN(Cc2nccn2C)C(C)C)cc1C,-8.138
15,CN(CCO)CC1COCCN1C(=O)C1(c2cccs2)CCCC1.O=CO (stereo unspecified),2.363
16,O=C(CN1CCCCCC1=O)NCC1CCN(c2ccccc2)C1 (stereo unspecified),-4.287
17,NC(=O)C1(CNCc2csc(-c3cccs3)n2)CCOCC1,-0.8866
18,Cc1ccc(OCC(O)CN2CCC(Cn3cc(C)cn3)CC2)cc1 (stereo unspecified),122.4
19,COCC1CN(Cc2ccc3c(c2)OCO3)Cc2ncn(C)c21.O=C(O)C(F)(F)F.O=C(O)C(F)(F)F (stereo unspecified),103.2
20,Cc1ccc(OC2(C(=O)O)CCN(C(=O)c3ccsc3)CC2)cn1,-3.963
21,CC(C1CCN(Cc2c(Cl)ccc(O)c2Cl)CC1)N1CCN(C)CC1 (stereo unspecified),2.442
22,CCc1nccn1C1CCCN(C(=O)Cc2ccc(OC)c(F)c2)C1 (stereo unspecified),-2.667
23,CCN(CC)c1ccc(NS(=O)(=O)c2cccnc2)cn1,2.803
24,COc1cccc(C(=O)NCC(O)c2cccs2)c1 (stereo unspecified),-0.6339
25,CS(=O)(=O)N1CCN(C(=O)CN2CCCc3c(F)cc(F)cc32)CC1,12.08
26,N#Cc1ccnc(N2CCN(C(=O)NC3CCS(=O)(=O)C3)CC2)c1 (stereo unspecified),5.841

row,Compound,Percent Effect [%]
1,CNCc1cn(C2CCN(C(=O)NCc3ccco3)CC2)nn1,17.43
2,Cn1cc(NC(=O)NCc2ccoc2)ccc1=O,13.17
3,Cc1ccc(NC2CCN(C(=O)c3cscn3)CC2)nn1,107.8
4,CCC1c2ccc(C)n2CCN1C(=O)Cn1cnc2sc(C)cc2c1=O (stereo unspecified),132.6
5,CC(C)Cc1noc(CN(C)C2CCS(=O)(=O)C2)n1 (stereo unspecified),-20.93
6,Cc1c[nH]c(C2CCCN(C(=O)CCc3c(C)n[nH]c3C)C2)n1 (stereo unspecified),139.5
7,CC1(C)[C@H]2CC=C(CN3CCCn4nc(C(=O)O)cc4C3)[C@@H]1C2,-7.582
8,Cc1occc1CN(C)C(=O)Nc1ccc(=O)n(C)c1,5.737
9,Cc1cc2c(c(-c3c[nH]c(C)n3)c1)OC(CN)C2 (stereo unspecified),10.27
10,O=C(CCCNC(=O)NCC1CCCO1)Nc1ccc(Cl)cc1 (stereo unspecified),100.3
11,CC(C)NC(=O)NC[C@H]1OC[C@@H](NCc2ccccc2O)[C@@H]1O,1.072
12,Cc1cc2c(=O)n3c(nc2s1)CCN(Cc1ccncc1)CC3,-12.53
13,O=C(CCOc1ccccc1F)N1CCCCC1Cn1cccn1 (stereo unspecified),114.4
14,CN(C)c1ccc(C(CNS(=O)(=O)c2cccs2)N2CCCC2)cc1 (stereo unspecified),108.3
15,CCN1CCC(CC(=O)N2CCCCC2CCn2cccn2)CC1 (stereo unspecified),1.727
16,NC(=O)c1ccc(=O)n(Cc2cc(Br)ccc2Cl)n1,5.907
17,Cc1nonc1-c1nc(C(C)C)nn1-c1ccc2c(c1)OCO2,-15.14
18,CNC(=O)[C@@]12CCCN(c3ncccn3)[C@@H]1CN(c1ncc(F)cn1)C2,0.8573
19,c1cnn(Cc2ccc(CN3CCC4(CCNCC4)C3)cc2)c1,15.29
20,CCC(C)N1Cc2c(C(=O)N3CCCC3)nn(C)c2C1.O=C(O)C(F)(F)F (stereo unspecified),4.311
21,Cc1nc[nH]c1CN1CCOC(CCNC(=O)c2ccsc2)C1 (stereo unspecified),3.165
22,Cc1ccc(CCN2C(=O)CC[C@H]3CN(Cc4cnn(C)c4)CC[C@H]32)o1,42.08
23,COCCn1cc2c(n1)C(CNCc1ccsc1)OCC2.O=C(O)C(F)(F)F (stereo unspecified),95.33
24,CSc1ncccc1C(=O)N1CCC2(CC1)OCCCC2O (stereo unspecified),-4.189
25,CC(=O)N1CCN(C(=O)NCc2csc(Br)c2)CC1,1.629
